GLA spleen mod: inhibitors or activators of human alpha-galactosidase in spleen homogenate. Potency, µM (highest dose often 80 µM), inactives show at the highest dose activity change, negative = inhibition, actives largely listed as inhibitors. human spleen homogenate, 4MU-alpha-Gal fluorescence, 40 min. AID 2107. actives 0.008% (n = 240,000);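 note: potency is the fitted concentration of half-maximal effect; 0% = enzyme with vehicle and -100% = no enzyme basal signal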
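Human spleen homogenate (1 ug) was the enzyme source, with 4-methylumbelliferyl-alpha-D-galactopyranoside (1 mM final) in pH 5.0 citrate buffer with 0.01% Tween-20. Compounds were titrated; after 40 min at 37C, NaOH/glycine stop, 4-MU fluorescence read; AC50 from Hill fits.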
aGlu spleen mod: inhibitors or activators of human alpha-glucosidase in spleen homogenate; P10253; human spleen homogenate, 4-MU-alpha-glucoside fluorescence; Potency, µM (series often up to 79.9 µM), for inactives: top-dose activity change, negative = inhibition, usual class: inhibitors; actives 0.006% (n = 240,000); AID 2112;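 note: potency is the fitted concentration of half-maximal effect; 0% = enzyme with vehicle and -100% = no enzyme basal signal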
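Human spleen homogenate (1 ug) with 4-methylumbelliferyl-alpha-D-glucopyranoside (1 mM final) in 50 mM citrate/phosphate pH 5.0, 0.01% Tween-20; 40 min at 37 C. Stopped at pH 10; 4-MU fluorescence Ex 365/Em 440 nm; AC50 by Hill fit.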
GLA inh pH 4.5: alpha-galactosidase A (human) inhibition, pH 4.5. purified enzyme, 4-MU-alpha-Gal fluorescence, pH 4.5. activity change, negative = inhibition, % at 105 µM. 230,000 tested, under 10 active;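 note: 0% = full activity with enzyme and -100% = basal without enzyme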
Target sequence (P06280 whole entry, looked up): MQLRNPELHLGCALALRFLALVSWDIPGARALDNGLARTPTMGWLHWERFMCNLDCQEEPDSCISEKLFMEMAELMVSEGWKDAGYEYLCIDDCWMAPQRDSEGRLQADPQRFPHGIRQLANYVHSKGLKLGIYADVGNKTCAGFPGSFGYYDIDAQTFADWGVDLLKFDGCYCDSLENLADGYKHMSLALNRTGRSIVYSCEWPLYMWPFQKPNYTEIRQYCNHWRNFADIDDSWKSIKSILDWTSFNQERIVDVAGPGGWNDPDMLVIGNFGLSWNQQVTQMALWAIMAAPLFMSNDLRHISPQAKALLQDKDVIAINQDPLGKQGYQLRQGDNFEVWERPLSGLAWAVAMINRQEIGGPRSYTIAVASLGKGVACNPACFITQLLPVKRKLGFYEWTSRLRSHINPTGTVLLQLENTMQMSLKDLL
N370S GC: inhibits or activates N370S mutant glucocerebrosidase. AID 2101. N370S GC spleen homogenate, 4MU-glucoside fluorescence. P04062. actives 0.092% (n = 330,000). Potency, µM (series often up to 59.4 µM), for inactives: at the highest dose activity change, negative = inhibition, usual class: inhibitors;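 note: potency is the fitted concentration of half-maximal effect; 0% = full enzyme activity and -100% = no enzyme basal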
GAA glycogen mod: GAA glycogen-cleavage inhibition or activation; P10253; recombinant GAA, glycogen substrate, Amplex Red glucose oxidase fluorescence; Potency, µM (top dose mostly 76.4 µM), inactives show at the top dose activity change, negative = inhibition, usual class: inhibitors; actives 0.38% (n = 300,000); AID 2100;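 note: potency is the fitted concentration of half-maximal effect; 0% = full enzyme reaction and -100% = no-enzyme basal signal; the screen sought inhibitors and activators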
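Natural-substrate format: glycogen cleavage by 4 nM human enzyme, glucose read by Amplex Red coupling (Ex 573, Em 610 nm). Normalized to enzyme and no-enzyme controls.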
GAA inhib: blocks human lysosomal alpha-glucosidase; AID 1466; P10253; actives 0.005% (n = 200,000); purified human GAA, 4-MU-alpha-glucoside fluorescence; Potency, µM (titrated, usually from 76.9 µM), without a hit: at the top dose activity change, negative = inhibition, hits mostly inhibitors;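 note: potency is the fitted concentration of half-maximal effect; plate controls were uninhibited enzyme wells for no effect and no-enzyme background for full effect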
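AC50 values come from Hill fits of compound titrations (up to 77 uM) against 4 nM human enzyme. Substrate 4-methylumbelliferyl-alpha-D-pyranoside at 400 uM, pH 5.0 citrate buffer, 20 min room temperature; fluorescence Ex 365/Em 440 after alkaline stop.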
* = called active by the depositor; ? = inconclusive; nt = no result shown; [ ] = another dose, or the depositor's remark. Compounds with a hit are over-represented: about 0.41% of the library has one in this group of screens. Calls come from the whole dose curve; as a rule, active = well fitted curve in the direction sought with a large enough effect; inconclusive = small, poorly fitted or top-dose-only effect, or another doubt; inactive = no such curve, though single readings can be large; an effect the other way counts as inactive or inconclusive.

SMILES	GLA spleen mod	aGlu spleen mod	GLA inh pH 4.5	N370S GC	GAA glycogen mod	GAA inhib
O=C(O)c1ccc(N=C2SCC(=O)N2Cc2ccccc2)cc1	-1%	4%	1	-9%	14%	12%
CCOC(=O)CN=C1CC(C)(C)CC2=C1Sc1ncnc(N(C)C)c1N2	6%	-1%	0	-4%	28µM*	0%
O=C1C2Sc3[nH]c(=O)sc3C(c3ccccc3)C2C(=O)N1c1ccc(Cl)cc1 (configuration not stated)	2%	-2%	3	9%	28µM*	2%
O=C(c1ccc2c(c1)N(Cc1ccc(F)cc1)C(=O)c1ccccc1S2=O)N1CCC(Cc2ccccc2)CC1 (configuration not stated)	nt	nt	nt	nt	4%[76.3 µM]	nt
Fc1ccc(NC(=S)NCc2ccccc2)cc1	nt	nt	nt	-1%	-11%[76.3 µM]	nt
CN1/C(=C\C(=O)COC(=O)c2ccc(O)c(O)c2)C(C)(C)c2ccccc21	9%	-2%	-1	-20%	10µM*	0%
NNC(=O)CN1C(c2ccccc2)=Nc2ccc(Br)cc2C1c1ccccc1 (configuration not stated)	-7%	-1%	3	40µM*	-15%	-3%
O=C(Nc1cccc(-c2nc3ncccc3o2)c1)c1ccc(-c2cccc(Cl)c2Cl)o1	nt	nt	nt	nt	1%[76.3 µM]	nt
CCOC(=O)C1=C(c2ccccc2)NC(N)=NC1c1ccc(OCc2ccc(Cl)cc2)c(OC)c1 (configuration not stated)	-17%	2%	-14	22µM*	-5%	nt
CCOc1ccc2c(c1)-c1c(ssc1=S)C(C)(C)N2	-10%	?	-6	-4%	20µM*	-3%
NCCCCCCNc1nc2c(N)ncnc2n1[C@@H]1O[C@@H]2COP(=O)(O)O[C@H]2[C@H]1O	2%	-1%	nt	-2%	nt	nt
Cc1ccc(C(=O)Nc2onc3c2CCCC3)cc1	nt	nt	nt	nt	-2%[76.3 µM]	nt
COc1cccc(OCC(=O)NNC(=S)Nc2ccc(Cl)cc2Cl)c1	12%	8%	-1	4%	56µM*	8%
C=CCN=c1scc(C)n1/N=C/c1ccc(O)c(O)c1	-5%	-20%	-6	-20%	?	-12%
CCN(C(=O)c1coc(=O)c(Br)c1)c1ccc2c(c1)OCO2	19%	3%	19	15%	18µM*	?
Nc1cc(Br)c(N)c(Br)c1	-7%	-3%	6	-9%	32µM*	4%
C#CCOCCOCCOCCNc1nc(N2CCOCC2)nc(N2CCN(C(=O)[C@H]([C@@H](C)CC)n3cc(CCCN=C(N)N)nn3)CC2)n1	11%	-7%	-6	4%	3%	6%
Nc1nonc1N/N=C\c1ccccc1	-3%	0%	3	-10%	-24%	nt
CC(=O)/C(=N/Nc1ccccc1)N1CCOCC1	-9%	-16%	-2	-5%	10µM*	-5%
O=C(O)CC1=C(O)C(=O)N(c2ccccc2)C1c1ccccc1 (configuration not stated)	0%	-14%	-8	0%	?	-12%
CCOC(=O)N1CCN(c2ccc(Cl)cc2)CC1	5%	2%	-7	1%	-2%	0%
CCCCC/C=C\C/C=C\C/C=C\C/C=C\CCCCCC(=O)NCCCC(=O)O	-19%	-8%	-9	-3%	nt	nt
CCCCn1c(CN2CCN(c3cccc(Cl)c3)CC2)nc2c1c(=O)n(C)c(=O)n2C	35µM*	-17%	-20	-8%	-1%	?
CCOc1ccc(C=C2SC(=O)N(CCN)C2=O)cc1	12%	2%	nt	-1%	nt	nt
COc1ccc(/C=N/Nc2cc(C)nc(N3CCOCC3)n2)c(OC)c1	6%	1%	-5	-4%	-21%	nt
SMILES	GLA spleen mod	aGlu spleen mod	GLA inh pH 4.5	N370S GC	GAA glycogen mod	GAA inhib
Cc1nc(Nc2ccc(S(N)(=O)=O)cc2)sc1-c1ccccc1	nt	nt	nt	1%	6%	nt
CCN(CC)c1ccc(/C=N/Nc2ccccc2)c(O)c1	-1%	6%	-10	2%	18µM*	-10%
Cc1cc(O)c(N)c(C)c1Cl	1%	3%	4[21.1 µM]	-5%	8.9µM*	0%
CCOC(=O)c1cc(-c2ccc(N)cc2)sc1N	4%	2%	-6	-22%	14µM*	?
C/C=C(/C)C(=O)OC1C(OC(C)=O)[C@@]2(CO)C(O)C[C@@]3(C)C(=CCC4[C@@]5(C)CCC(OC6OC(C(=O)O)[C@@H](O[C@@H]7OC(CO)C(O)C(O)C7O)C(O)[C@H]6O[C@@H]6OC(CO)C(O)C(O)C6O)[C@](C)(CO)C5CC[C@@]43C)C2CC1(C)C (some centres not stated)	?	-2%	3	16µM*	nt	nt
Cc1ccc(NC(=S)N/N=C/c2c(C)[nH]c3ccccc23)cc1	7%	0%	-9	?	28µM*	-12%
O=C(NNC(=O)c1sccc1-n1cccc1)Nc1ccccc1	1%	5%	-15	3%	13µM*	1%
COC1/C=C/OC2(C)Oc3c(C)c(O)c4c(O)c(c(/C=N/N5CCN(C)CC5)c(O)c4c3C2=O)NC(=O)/C(C)=C/C=C/C(C)C(O)C(C)C(O)C(C)C(OC(C)=O)C1C (configuration not stated)	7%	8%	-13	-18%	nt	nt
COc1cccc(NC(=O)NC2(C(F)(F)F)Oc3ccccc3O2)c1	5%	0%	-8	-2%	8.9µM*	-2%
Oc1ccc(/C=N/Nc2ccc(Cl)nn2)cc1O	nt	nt	nt	-7%	6.3µM*	nt
Cc1cc(C(C#N)c2cccc(Cl)c2)n2ncnc2n1 (configuration not stated)	3%	-5%	5	-3%	?	5%
COc1ccc(Nc2nc(C)c(-c3ccccc3)s2)cc1	3%	-2%	-4	-7%	14µM*	-9%
C=CCOC(=O)N[C@@H](c1ccc(Br)cc1)C(C(C)=O)C(C)=O	-9%	-12%	-5	-1%	nt	nt

Compound activity (PubChem BioAssay)
